{"source": "PubChem BioAssay (NCATS)", "note": "“And” between values parts separate entries of the source, which are not always exact repeats. Equal entries are not always repeated. Results filed as inconclusive are left out. A number with no mark means an inactive call. The source made the active and inactive calls. Unless noted, calls come from the whole dose curve; as a rule, active = well fitted activation curve with a large enough effect; inconclusive = small, poorly fitted or top-dose-only effect; inactive = flat fitted curve, though single readings scatter."}
{"target": "Tumor necrosis factor (Homo sapiens) (UniProt P01375)", "sequence (P01375 whole entry, looked up)": "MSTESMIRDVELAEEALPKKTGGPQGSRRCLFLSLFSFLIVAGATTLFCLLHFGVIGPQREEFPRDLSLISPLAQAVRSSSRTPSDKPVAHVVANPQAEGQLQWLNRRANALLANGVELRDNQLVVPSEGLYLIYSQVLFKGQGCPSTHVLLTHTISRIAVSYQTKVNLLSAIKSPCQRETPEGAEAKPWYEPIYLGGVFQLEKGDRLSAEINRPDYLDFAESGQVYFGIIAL", "test": "qHTS assay to identify small molecules that stimulate Tumor Necrosis Factor-alpha (TNF-alpha) secretion (AID 651757; active = well fitted curve in the direction sought with a large enough effect in the signal ratio; the % refers to the signal ratio; note: 0% is about no effect)", "conditions": "Human cells, HTRF 665/615 ratio; series mostly up to 92.2 µM", "procedure,_shortened": "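Read-out is HTRF, a TR-FRET sandwich of cryptate- and XL665-labeled anti-TNF-alpha antibodies detecting cytokine secreted by THP-1 cells. Cells had been incubated with test compounds at 37 C for 17 hrs beforehand.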"}
{"smiles": "CC[C@H](C)C(=O)O[C@H]1C[C@@H](C)C=C2C=C[C@H](C)[C@H](CC[C@@H]3C[C@@H](O)CC(=O)O3)[C@H]21", "outcome": "inactive"}
{"smiles": "Cc1noc(NS(=O)(=O)c2ccc(N)cc2)c1C", "outcome": "inactive"}
{"smiles": "Cc1nnc(NS(=O)(=O)c2ccc(N)cc2)s1", "outcome": "inactive"}
{"smiles": "N=C(N)c1ccc(OCCCCCOc2ccc(C(=N)N)cc2)cc1", "outcome": "inactive"}
{"smiles": "Cc1ccnc2c1NC(=O)c1cccnc1N2C1CC1", "outcome": "inactive"}
{"smiles": "NC(N)=NC(N)=NCCc1ccccc1", "outcome": "inactive"}
{"smiles": "C[C@]12C=CC(=O)C=C1CC[C@@H]1[C@@H]2C(=O)C[C@@]2(C)[C@H]1CC[C@]2(O)C(=O)CO", "outcome": "inactive"}
{"smiles": "NNC(=O)c1ccncc1", "outcome": "inactive"}
{"smiles": "CC1=NN(c2ccccc2)C(=O)C1", "outcome": "inactive"}
{"smiles": "CCc1cc(C(N)=S)ccn1", "outcome": "inactive"}
{"smiles": "Cc1cc(NS(=O)(=O)c2ccc(N)cc2)no1", "outcome": "inactive"}
{"smiles": "O=C(O)c1cc(=O)[nH]c(=O)[nH]1", "outcome": "inactive"}
{"smiles": "O=C(N[C@H](CO)[C@H](O)c1ccc([N+](=O)[O-])cc1)C(Cl)Cl", "outcome": "inactive"}
{"test_system": "not listed separately", "test": "qHTS assay for environmental chemicals that activate the Aryl hydrocarbon Receptor (AhR) signaling pathway (AID 651777); note: % of control where 0% means no effect; nearly all actives have a fitted effect of over 15% in size", "conditions": "1A2-DRE human hepatoma cells, luciferase, 24 h; active compounds read high", "procedure,_shortened": "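1A2-DRE human hepatoma reporter line; 1,200 cells/well; cmpd or DMSO 24 h, 37 C/5% CO2; One-Glo 30 min RT; luciferase lum.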"}
{"smiles": "CC[C@H](C)C(=O)O[C@H]1C[C@@H](C)C=C2C=C[C@H](C)[C@H](CC[C@@H]3C[C@@H](O)CC(=O)O3)[C@H]21", "activation": "-1.02%"}
{"smiles": "Cc1noc(NS(=O)(=O)c2ccc(N)cc2)c1C", "activation": "0.11% and 1.55%"}
{"smiles": "S=P(N1CC1)(N1CC1)N1CC1", "activation": "0.0951%"}
{"smiles": "Cc1nnc(NS(=O)(=O)c2ccc(N)cc2)s1", "activation": "-0.461%"}
{"smiles": "OC(Cn1cncn1)(Cn1cncn1)c1ccc(F)cc1F", "activation": "-1.75%"}
{"smiles": "Cc1ccnc2c1NC(=O)c1cccnc1N2C1CC1", "activation": "0.221%"}
{"smiles": "NC(N)=NC(N)=NCCc1ccccc1", "activation": "1.08% and -0.702%"}
{"smiles": "Cc1ncc([N+](=O)[O-])n1CCO", "activation": "-0.201%"}
{"smiles": "CN(C)c1ccc(C(=C2C=CC(=[N+](C)C)C=C2)c2ccc(N(C)C)cc2)cc1", "activation": "-11.2% and -3.03%"}
{"smiles": "C[C@]12C=CC(=O)C=C1CC[C@@H]1[C@@H]2C(=O)C[C@@]2(C)[C@H]1CC[C@]2(O)C(=O)CO", "activation": "-0.111%"}
{"smiles": "NNC(=O)c1ccncc1", "activation": "4.86%"}
{"smiles": "Cc1cc(NS(=O)(=O)c2ccc(N)cc2)no1", "activation": "-0.784%"}
{"smiles": "O=C(O)c1cc(=O)[nH]c(=O)[nH]1", "activation": "0.283%"}
{"smiles": "O=C(N[C@H](CO)[C@H](O)c1ccc([N+](=O)[O-])cc1)C(Cl)Cl", "activation": "2.18% and 1.42%"}
